Pf Dd2 growth – P. falciparum Dd2 growth inhibition | SYBR Green, 72 h; stronger effect = lower value | 94,000 tested, 2.3% active | activity change, % at 10 µM; in the data active means activity change below about -80%; inconclusive means no clear call, values can overlap the other calls
T cruzi growth-1 – blocks T. cruzi growth in NIH3T3 culture | T. cruzi beta-gal in NIH3T3, GalScreen luminescence, 90 h | inhibition, % at 8.34 µM | 77,000 tested, 5.9% active | AID 624255;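 active means mean inhibition above about 93%, with at least 55% of replicates each passing it, limit read from the data, passing the limit was not always enough; inconclusive means only one of those two conditions holds; inactive means neither condition holds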
C diff growth – inhibitors of Clostridium difficile growth; Clostridium difficile clinical isolate growth, OD600, 24 h; stronger effect = lower value; growth activity, negative = inhibition, % at 16 µg/mL (by protocol); 86,000 tested, 0.25% active;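 active means mean growth activity at or below -80% and every replicate also at or below -80%; inconclusive means mean at or below -80% but some replicate above -80%; inactive means mean growth activity above -80%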
T cruzi growth-2 – inhibitors of T. cruzi proliferation; shares compounds with T cruzi growth-1; T. cruzi beta-gal in NIH3T3, GalScreen luminescence, 90 h; inhibition, % at 8.35 µM; 5,600 tested, 72% active; AID 651739;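 active means mean replicate inhibition above about 95% and at least 55% of replicates individually reaching it, limit read from the data; inconclusive means only one of the two criteria is met; inactive means neither criterion is met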
T cruzi growth-3 – blocks T. cruzi growth in NIH3T3 host cells | shares compounds with T cruzi growth-1 | T. cruzi beta-gal in NIH3T3, GalScreen luminescence, 90 h | 5,600 tested, 21% active | inhibition, % at 2.09 µM;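 active means mean inhibition above about 95%, with at least 55% of replicates also reaching it, limit read from the data; inconclusive means meets just one of the two conditions; inactive means meets neither condition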
3T3 cytotox – cytotoxicity in mouse NIH/3T3 fibroblasts. AID 651742. 5,600 tested, 14% active. NIH/3T3 viability, CellTiter-Glo ATP luminescence, 90 h. shares compounds with T cruzi growth-1. cytotoxicity (signal decrease), % at 8.35 µM;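 active means mean signal decrease across replicates above about 35% based on untreated-well scatter, with enough replicates individually passing, limit read from the data; inconclusive means no rule stated though some were filed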
NIH3T3 tox 2 – kills mouse NIH/3T3 fibroblasts. shares compounds with T cruzi growth-1. NIH/3T3 viability, CellTiter-Glo ATP luminescence, 90 h. inhibition, % at 24.9 µM. 5,600 tested, 56% active;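 active means mean loss of cell viability signal at or above a set limit, and enough replicates individually reaching it; inconclusive means meets only the mean limit or only the replicate share; inactive means meets neither condition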
Hits are given with their value; n = inactive; u = inconclusive; x = not tested or not shown; ! = not confirmed by another sample. A selection: hits, their analogues and other compounds. The true share with any hit is near 6.7%.

SMILES | Pf Dd2 growth | T cruzi growth-1 | C diff growth | T cruzi growth-2 | T cruzi growth-3 | 3T3 cytotox | NIH3T3 tox 2
CCC(=O)N(C)C[C@H]1Oc2cc(C#CC3CCCCC3)ccc2S(=O)(=O)N([C@H](C)CO)C[C@@H]1C | n | 107.9 | n | 101.6 | n | n | 82.7
O=C(Cc1cccnc1)N1[C@H](CO)[C@H]2c3ccccc3NC[C@H]21 | n | n | n | x | x | x | x
COc1cccc(CNC(=O)C[C@H]2C=C[C@H](NC(=O)C3CCC3)[C@@H](CO)O2)c1 | n | n | x | x | x | x | x
C[C@H]1CN([C@@H](C)CO)C(=O)c2cc(NS(=O)(=O)c3ccc(F)cc3)ccc2O[C@@H]1CN(C)S(=O)(=O)c1ccc(Cl)cc1 | n | n | n | x | x | x | x
O=C(c1ccccn1)N1CC(=O)N2[C@@H](CO)[C@@H](c3ccc(C#CCc4ccccc4)cc3)[C@@H]2C1 | n | x | n | x | x | x | x
OC[C@@H]1[C@H](c2ccc(-c3ccccc3F)cc2)[C@@H]2CN(Cc3ccncc3)CCCCN12 | n | u | n | 107 | n | n | 90
COCCNC(=O)C[C@@H]1C=C[C@@H](NC(=O)NC2CCCC2)[C@@H](CO)O1 | n | n | x | x | x | x | x
CCCNC(=O)N1CC[C@@H]2[C@H]1c1cc(C#Cc3ccc(OC)cc3)ccc1N(C)[C@@H]2CO | n | n | n | x | x | x | x
COc1ccc(S(=O)(=O)N2CCCCN3[C@H](CO)[C@@H](c4ccc(-c5cccnc5)cc4)[C@H]3C2)cc1 | n | 113 | n | n | n | n | n
C[C@@H]1CCCCO[C@H](CN(C)C(=O)Nc2ccc(C(F)(F)F)cc2)[C@H](C)CN([C@H](C)CO)C(=O)c2cc(NS(=O)(=O)c3ccc(Cl)cc3)ccc2O1 | n | 99 | n | u | 118 | n | n
COc1cccc(S(=O)(=O)N2CCCCN3[C@H](CO)[C@@H](c4ccc(C#CC5CC5)cc4)[C@H]3C2)c1 | n | 104.1 | n | 98.0 | n | 45.2 | 104.7
C[C@H](CO)N1C[C@H](C)[C@@H](CN(C)S(=O)(=O)c2ccccc2)OCCCC[C@H](C)Oc2ccc(NS(=O)(=O)c3ccc(F)cc3)cc2C1=O | n | n | n | x | x | x | x
COC(=O)C[C@@H]1CC[C@@H]2[C@H](COc3ccc(NC(=O)c4cscn4)cc3C(=O)N2C)O1 | n | n | n | x | x | x | x
Cc1ccc(S(=O)(=O)N[C@@H]2C=C[C@H](CC(=O)N3CCN(c4ccccc4)CC3)O[C@@H]2CO)cc1 | n | n | n | x | x | x | x
CCCC#Cc1ccc2c(c1)O[C@H](CN(C)Cc1ccccn1)[C@@H](C)CN([C@H](C)CO)S2(=O)=O | x | 104 | n | 108 | n | 40 | 69
COc1ccc(NC(=O)N[C@H]2CC[C@@H](CCNS(=O)(=O)c3ccccc3F)O[C@@H]2CO)cc1 | n | n | x | x | x | x | x
COc1cccc(-c2ccc([C@@H]3[C@@H](CO)N4CCCCN(S(=O)(=O)c5cccs5)C[C@@H]34)cc2)c1 | n | 96.8 | n | n | n | n | 25.0
O=C(C[C@@H]1C[C@H]2c3cc(NC(=O)C4CCOCC4)ccc3O[C@H]2[C@@H](CO)O1)NCc1cc(F)ccc1F | n | n | n | x | x | x | x
CN(C)C(=O)c1ccc(-c2ccc3c(c2)[C@@H]2[C@@H](CCN2C(=O)c2ccccn2)[C@@H](CO)N3)cc1 | n | n | n | x | x | x | x
C[C@@H]1CN([C@@H](C)CO)C(=O)Cc2cc(NC(=O)CCCN(C)C)ccc2O[C@H]1CN(C)C(=O)Nc1ccccc1 | n | x | n | x | x | x | x
C[C@@H]1CN([C@H](C)CO)S(=O)(=O)c2ccc(-c3ccncc3)cc2O[C@@H]1CN(C)S(=O)(=O)c1ccccc1F | n | x | n | x | x | x | x
C[C@@H]1CCCCO[C@@H](CN(C)S(=O)(=O)c2cccs2)[C@H](C)CN([C@H](C)CO)C(=O)c2cc(NC(=O)Nc3ccc(F)cc3)ccc2O1 | n | u | n | 108 | n | n | n
C[C@@H]1CCCCO[C@@H](CN(C)Cc2ccccc2)[C@@H](C)CN([C@@H](C)CO)C(=O)c2cc(NC(=O)Cc3ccccc3)ccc2O1 | n | x | n | x | x | x | x
COc1ccc(C#Cc2ccc3c(c2)[C@H]2[C@H](CCN2C(=O)C2CCC2)[C@H](CO)N3)cc1 | u | x | n | x | x | x | x
C[C@@H]1CCCCO[C@@H](CN(C)C(=O)CCC(F)(F)F)[C@@H](C)CN([C@H](C)CO)C(=O)c2cc(N(C)C)ccc2O1 | n | 99! | n | n | n | n | n
